SMILES strings stand for the structures. Screen size: about 1,100 compounds; about 250 (23%) were called active. Cut-off read from the data, not from the text of the source: active = inhibition above about 25%; inactive = the rest. Not all results are given here.

The target of this assay is Tyrosyl-DNA phosphodiesterase 2 (Homo sapiens) (UniProt O95551). The assay can be described thus: human TDP2 enzyme inhibitors, retest, confirmation, biochemical, epi absorbance, recombinant enzyme (AID 743263).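 Note: 0% = vehicle with enzyme and 100% = no enzyme buffer only.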 To be noted: recombinant human TDP2, absorbance read-out; at 12.8 µM; active compounds read high.
Tyrosyl-DNA phosphodiesterase 2 (Homo sapiens), sequence (O95551 whole entry, looked up): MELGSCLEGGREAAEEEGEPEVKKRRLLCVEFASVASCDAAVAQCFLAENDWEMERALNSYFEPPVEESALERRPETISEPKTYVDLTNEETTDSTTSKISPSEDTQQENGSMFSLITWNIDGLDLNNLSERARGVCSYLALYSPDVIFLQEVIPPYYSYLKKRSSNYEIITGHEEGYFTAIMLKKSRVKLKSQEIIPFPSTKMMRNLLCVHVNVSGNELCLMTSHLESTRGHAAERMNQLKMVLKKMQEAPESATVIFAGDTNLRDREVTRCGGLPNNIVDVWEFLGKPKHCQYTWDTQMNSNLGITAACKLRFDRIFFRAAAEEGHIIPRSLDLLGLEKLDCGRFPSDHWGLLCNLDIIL
The term inhibition denotes the drop in the measured response relative to a control, in per cent. As to `NC1=CC(=O)C(=O)c2cccnc21`, the inhibition was 65.8% (active). Then `Cc1ccc(Cl)cc1NC(=O)CN1CCN(S(=O)(=O)N2CCOCC2)CC1`, with -8.33% (inactive); and `COCCN1C=C2C(=O)C(C)(OC(=O)C3CCCC3)C(=O)C=C2C=C1c1ccsc1` (stereo not drawn), with 12.3% (inactive). Turning to `COc1ccc(S(=O)(=O)/N=C2\C=C(NS(=O)(=O)c3ccccc3)C(=O)c3ccccc32)cc1`, the inhibition is 16.7% (inactive).

Take `Cc1cc(C)c(OCCN2CC(C)OC(C)C2)c(Br)c1` (stereo not drawn): the inhibition was -5.14% (inactive). On to `COc1cc(OC)cc(C(=O)OCC(=O)Nc2sccc2C(N)=O)c1`, for which the inhibition was -2.14% (inactive). Consider `O=C(NC1CCCCC1)N1CCc2[nH]c3ccccc3c2C1`, for which the inhibition is 7.01% (inactive). Then `COc1ccccc1CN1CCN(C(c2ccccc2)c2ccccc2)CC1`, with 3.64% (inactive). Regarding `CCCCCCCCc1c(O)nc(-n2[nH]c(C)c(CCO)c2=O)[nH]c1=O`, the inhibition is 27.3% (active).

Take `CC(=O)N(C1=C(Cl)C(=O)c2ccccc2C1=O)c1ccc(C(=O)O)cc1`: the inhibition was 59.3% (active).

`O=Cc1cn(-c2ccccc2)nc1-c1ccccn1`: the inhibition was 2.54% (inactive). To `COc1cc(NC(=O)COC(=O)c2ccc([N+](=O)[O-])s2)cc(OC)c1OC` belongs 35.1% (active). `Nn1cnnc1N/N=C/c1cc([N+](=O)[O-])c(Cl)cc1Cl`: the inhibition was -5.21% (inactive).

As to `COc1ccccc1C1C(C#N)=C(N)Oc2c1c(-c1ccccc1)nn2-c1ccccc1` (stereo not drawn), the inhibition was -0.56% (inactive). Take `CCN(CC)CCCC(C)n1c2nc(=O)[nH]c(=O)c-2nc2cc(Cl)ccc21` (stereo not drawn): the inhibition was 52.2% (active). Consider `O=C(NC1=CC(=O)c2ccccc2C1=O)c1ccccc1`, for which the inhibition was 60.1% (active).

Take `CC1=NN(c2ccc(Cl)c(C(=O)O)c2)C(=O)/C1=C/c1ccc(-c2ccccc2[N+](=O)[O-])o1`: the inhibition is -34.7% (inactive). As for `Nc1ccc2nn(-c3ccc(Cl)cc3)nc2c1`, the inhibition is 1.36% (inactive).

For the compound `Cc1ccc(OCCCCc2c(C)n[nH]c2C)cc1`, the inhibition is 2.05% (inactive). For `O=c1oc2ccccc2c(CNc2ccccc2)c1[N+](=O)[O-]`, the inhibition was 11.7% (inactive). To `Oc1ccc(N=Cc2c(O)ccc3ccccc23)cc1` belongs 52.7% (active). As to `Cc1ccccc1Cn1c2ccccc2c2cnn(CC(=O)NCc3ccco3)c(=O)c21`, the inhibition is -10.2% (inactive). Then `Cc1[nH][nH]c(=O)c1C(c1ccc(-c2ccc(Cl)cc2)o1)c1c(C)[nH][nH]c1=O`, with 20.6% (inactive); and `Oc1ccc(N=Cc2sc3ccccc3c2Cl)cc1`, with 71.6% (active).

For `COc1ccc2c(c1)c(=Cc1ccc(N(C)C)cc1)c1cc(-c3ccccc3)[n+](C)n12`, the inhibition is 9.49% (inactive). To `O=C1Nc2ccc([N+](=O)[O-])cc2C1=Nc1cccc(CO)c1` belongs 28.1% (active); to `CCOC(=O)N1CCC(c2cc(=O)n(-c3ccccc3)[nH]2)CC1`, 0.79% (inactive). To `COCCn1nnnc1C(c1cc2ccc(OC)cc2[nH]c1=O)N1CCc2ccccc2C1` (stereo not drawn) belongs -0.83% (inactive); to `Cc1ccc(C(=O)Nc2c(-c3ccccc3)[nH][nH]c2=O)cc1`, 12.1% (inactive); to `CCN1C(=O)c2cccc3c(N)ccc1c23`, 8.24% (inactive). Regarding `C=CCn1c(N)c(C(=O)OCC(C)C)c2nc3ccccc3nc21`, the inhibition is 9.13% (inactive).

Consider `CCOC(=O)c1ccc(NC2Nc3cc(C)nn3S2)cc1` (stereo not drawn), for which the inhibition is 7.05% (inactive). Then `Cc1nn(-c2ccccc2)c2c1C(c1ccc(F)cc1)C(C#N)=C(N)O2` (stereo not drawn), with -4.61% (inactive); and `Oc1c(C=Nc2cccc3nsnc23)ccc2ccccc12`, with 41.4% (active). Then `CCOC(=O)c1ccc(Nc2cc3ccccc3c(=O)[nH]2)cc1`, with 32.7% (active); and `CCN(CC)CCN1C(=O)C2C(C(=O)Nc3ccc(Br)cc3)C3C=CC2(O3)C1C(=O)NC1CCCCC1` (stereo not drawn), with -2.2% (inactive).

Turning to `CCOc1ccc(C(c2c(C)[nH][nH]c2=O)c2c(C)[nH][nH]c2=O)cc1OCC`, the inhibition was 10.8% (inactive).

Consider `CCOC(=O)c1c(C)[nH]c2c1-c1ccccc1C(=O)C2=O`, for which the inhibition is 84.2% (active). To `COc1ccc(-c2csc(Nc3ccc(O)cc3)n2)cc1` belongs 3.53% (inactive). To `Clc1ccc(C2=CSC3=Nc4cccc5cccc(c45)N23)cc1` belongs 55% (active). On to `CN1c2ccc(C=O)c3c(C=O)ccc(c23)N(C)C1(C)C`, for which the inhibition was 21% (inactive). To `O=C(NCc1ccccc1Cl)C(=O)NCC1CCCN1S(=O)(=O)c1cccs1` (stereo not drawn) belongs -5.35% (inactive). Then `CN(C)c1ccc(N/C=C/C(=O)C(F)(F)F)cc1`, with -9.4% (inactive); and `Cc1ccc(S(=O)(=O)N2CCC(C(=O)NCCC3=CCCCC3)CC2)cc1C`, with -3.83% (inactive); and `COC1=C(N2CCOCC2)C(=O)c2ccccc2C1=O`, with 30.9% (active). To `O=C(COC(=O)Cc1c[nH]c2ccccc12)NCCc1ccccc1` belongs 4.15% (inactive); to `COc1ccc2c(c1)C(C)=CC(C)(C)N2C(=O)Nc1ccccc1`, 7.25% (inactive); to `CCc1ccccc1NC(=S)Nc1cc(OC)c(NC(=O)C(C)C)cc1OC`, 2.01% (inactive).

Take `O=S(=O)(Nc1ccc(O)c2ccccc12)c1ccc(OC(F)(F)F)cc1`: the inhibition was 15.5% (inactive). For the compound `O=C(OCC(=O)N1CCN(c2ccccc2)CC1)c1ccc([N+](=O)[O-])s1`, the inhibition is 10.4% (inactive). In the case of `COCCNC(=O)c1ccc(S(=O)(=O)c2ccc(Cl)cc2)c(NC(C)=O)c1`, the inhibition is 9.19% (inactive). To `CC(C)Cn1c(N)c(C(=O)NCc2cccs2)c2nc3ccccc3nc21` belongs 10.2% (inactive); to `Nc1nc(O)c(CC(=O)O)s1`, 4.54% (inactive). To `CC(=O)c1ccc(S(=O)(=O)N2CCC3(CC2)OCCO3)cc1` belongs -6.04% (inactive); to `CCSc1nnc(SCC(=O)NNC(=O)c2ccccc2F)s1`, -14.1% (inactive).

As to `CC1CCCC(NC(=O)c2cc(-c3ccncc3)nc3ccccc23)C1C` (stereo not drawn), the inhibition is -1.39% (inactive). To `CCCCNC(=O)CCn1nc(-c2ccc(Cl)cc2)ccc1=O` belongs -5.6% (inactive). Then `Cn1nc(N)c2ncc(C(Cl)(Cl)Cl)nc21`, with 2.05% (inactive).

Values taken from PubChem BioAssay AID743263 (The Scripps Research Institute Molecular Screening Center, 2014).
